Assay outcomes from PubChem BioAssay.
Mm-Cpn inhibitor = inhibitors of Methanococcus maripaludis chaperonin TRiC (MmCpn) | purified Mm-Cpn ATPase, ADP Transcreener TR-FRET | Potency, µM (top dose mostly 76.9 µM), inactives show at the top dose activity, negative = inhibition, most hits filed as inhibitors | 330,000 tested, 0.031% active | AID 504842; also: potency is read from the fitted curve at half-maximal effect; % is scaled to controls: 0 for no effect and ±100 for the full control effect; nearly all actives have a fitted effect of over 80% in size
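Purified archaeal chaperonin (25 nM final) was preincubated with compound for 10 min at 37°C, then ATP (10 uM final) was added for 30 min at 37°C in Tris pH 7.4/KCl/MgCl2/DTT buffer. ADP was quantified by HTRF Transcreener TR-FRET.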
CCT chaperon mod = modulators of cytosolic chaperonin (CCT/TRiC) activity. activity change, % (test concentration not listed), hits read low. 360,000 tested, 0.3% active. purified chaperonin ATPase assay, HTRF ADP detection, 30 min; in the data active = activity change below about -30%; also: % is scaled to controls: 0 for no effect and ±100 for the full control effect
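ATPase activity: ADP formed was measured by HTRF Transcreener (665/615 nm ratio) after 30 min at 37 deg C with 10 uM ATP. Compounds screened at one 76 uM concentration against 40 or 20 nM TRiC in Tris pH 7.4/KCl/MgCl2/DTT buffer.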
FUS yeast rescue = suppressors of FUS proteinopathy in yeast. Potency, µM (titrated, usually from 76.6 µM), usual class: activators. 390,000 tested, 0.24% active. S. cerevisiae FUS-expressing, growth rescue, OD600, 24 h;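 also: potency is read from the fitted curve at half-maximal effect; plate controls were DMSO vehicle for no effect and reference control for full effect; nearly all actives have a fitted effect of over 55% in size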
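S. cerevisiae expressing FUS from galactose induction served as the toxicity model. Growth after 24hr at 30C, read as absorbance at 600 nm, indicates suppression of toxicity; compounds dosed at several concentrations.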
Abeta rescue = A-beta toxicity reversal in yeast; 410,000 tested, 0.063% active; AID 1347071; yeast expressing A-beta42, growth rescue, OD600, 48 h; response scale: 0% DMSO, 100% iron-clioquinol control; Potency, µM (top dose mostly 46.1 µM), actives largely listed as activators; also: potency is read from the fitted curve at half-maximal effect; nearly all actives have a fitted effect of over 55% in size
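Growth rescue measured by 600 nm absorbance after 48 h yeast culture at 30 C with compound. Values normalized between DMSO and an equimolar ferric chloride plus clioquinol control.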
TDP-43 yeast inh = TDP-43 toxicity inhibition in yeast. TDP-43 expressing yeast growth rescue, BacTiter-Glo, 24 h. 410,000 tested, 1.8% active. AID 652104. Potency, µM (doses to about 46.1 µM), for inactives: at the top dose growth rescue (activation), hits mostly activators; also: potency is read from the fitted curve at half-maximal effect; % of control where 0% means no effect; nearly all actives have a fitted effect of over 50% in size
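Yeast cells expressing TDP-43 under galactose induction are exposed to compounds for 24 hr at 30 deg C. BacTiter-Glo luminescence measures growth, so protective compounds score as activators.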
aSyn yeast inh = inhibitors of alpha-synuclein toxicity in yeast; Yeast expressing alpha-synuclein, growth rescue, BacTiter-Glo, 24 h; Potency, µM (doses to about 46.1 µM), without a hit: top-dose growth rescue (activation), hits mostly activators; 370,000 tested, 0.14% active; AID 652106; also: potency is read from the fitted curve at half-maximal effect; % of control where 0% means no effect; nearly all actives have a fitted effect of over 65% in size
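Galactose-induced alpha-syn yeast (OD600=0.02, raffinose-pregrown) + pinned cpd, 24 hr, 30 deg C; growth by BacTiter-Glo luminescence. Growth restoration scores as activation.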
* = called active by the depositor; i = inactive; u = inconclusive; x = not tested or not shown; [ ] = dose if it differs, or a comment. An excerpt weighted towards active compounds, which were near 2.3% of everything screened. Unless noted, calls follow the shape of the dose curve; as a rule, active = well fitted curve in the direction sought with a large enough effect; inconclusive = small, poorly fitted or top-dose-only effect, or another doubt; inactive = no such curve, though single readings can be large; an effect the other way counts as inactive or inconclusive.

SMILES	Mm-Cpn inhibitor	CCT chaperon mod	FUS yeast rescue	Abeta rescue	TDP-43 yeast inh	aSyn yeast inh
CCOc1cc(C2Nc3ccccc3C(=O)N2Cc2ccco2)ccc1OCc1ccccc1Cl (configuration not stated)	x	x	x	x	x	1.7%
CCCCCOCC1CC(C/C(C)=N/NC(N)=O)(C(=O)OCC)C(=O)O1 (configuration not stated)	-3.9%	-41.2*	i	i	3.1%	0.4%
O=C(Nc1ccccc1)c1cc(C2CCCN(C(=O)C/C=C/c3ccccc3)C2)on1 (configuration not stated)	x	-0.8	u	i	22.4µM*	-4.4%
CCOC(=O)c1cccc(Nc2ccc3cc(S(=O)(=O)N4CCCCC4)ccc3n2)c1	x	x	i	i	11.6%	x
S=C(Cc1ccccc1)Nc1ccccc1	x	-3.4	x	i	8.91µM*	1.5%
O=C(O)c1ccc(NCc2ccncc2)cc1	1.2%	2.2	i	i	-32.5%	-6.6%
COc1ccc(CCn2c(C)cc(C(=O)CCl)c2C)cc1OC	-0.4%	-0.2	i	i	15.8µM*	-7.5%
COc1ccc(S(=O)(=O)N(C)C[C@H]2Oc3ccc(NC(=O)Cc4ccccc4)cc3C(=O)N([C@H](C)CO)C[C@@H]2C)cc1	0.4%	-2.2	28.2µM*	i	18.0%	1.0%
Cc1ccc2nc(NC(=O)c3ccccn3)sc2c1	0.9%	0.7	i	i	10µM*	7.08µM*
CCCOC(=O)c1ccc(-c2ccc(C=O)o2)cc1	2.9%	-2.4	i	i	-18.7%	-23.0%
O=S(=O)(Nc1ccc(-c2ccc(N3CCCC3)nn2)cc1)c1ccccc1Cl	x	x	i	i	12.7%	x
Cc1ccc(S(=O)(=O)N2c3ccc(F)cc3C[C@H]2CSc2ccccc2)cc1	x	x	i	x	x	x
Cc1sc2nc(-c3ccc(Br)cc3)oc(=O)c2c1C	-0.8%	-37.9*	i	i	18.6%	0.1%
O=C(COc1cccnc1[N+](=O)[O-])Nc1ccccc1Sc1ccccc1	0.3%	0.6	x	i	14.1µM*	25.6%
CC(C)Cn1cnc2c(SCc3ccccc3F)nc(N)nc21	x	-3.4	x	i	u	9.3%
COc1ccc(CCC(=O)NO)cc1	x	x	x	x	x	-0.7%
O=C(NC(=S)Nc1ccc(N2CCOCC2)cc1)c1cccc(Cl)c1	0.8%	-4.6	i	i	15.8µM*	0.0%
Cc1nn(C)c2c1c(C(F)(F)F)cc(=O)n2CC(=O)N1CCCCC1C (configuration not stated)	x	x	i	i	8.3%	x
CCn1ncc([N+](=O)[O-])c1C(=O)Nc1ccc(C(=O)N2CCCCC2)cc1	-0.6%	-0.9	i	i	-0.8%	2.1%
CCOC(=O)CC[C@H]1CC[C@]2(CCCN(C(=O)c3ccccc3)C2)O1	x	x	i	x	x	x
CN(C)S(=O)(=O)Oc1cccc(C(=O)Nc2ccc(Cl)cc2)c1	-0.4%	2.0	i	i	22.4µM*	-18.6%
Cc1ccc2cc(C#N)c(N3CCCN(S(=O)(=O)c4ccccc4)CC3)nc2c1	-19.5%	-2.3	i	i	14.0%	0.4%
Cc1ccsc1C(=O)Nc1n[nH]c(C(F)(F)F)n1	0.5%	-0.9	i	i	35.5µM*	7.7%
O=C(Nc1ccc(OCc2ccccc2)cc1)c1cccc([N+](=O)[O-])c1	1.7%	-45.8*	i	i	4.5%	-3.2%
CCS(=O)(=O)CCSc1nc2ccccc2s1	-6.2%	-1.9	i	i	-9.4%	7.0%
SMILES	Mm-Cpn inhibitor	CCT chaperon mod	FUS yeast rescue	Abeta rescue	TDP-43 yeast inh	aSyn yeast inh
CCCCCC(=O)c1c(C)[nH]c(C(=O)OCC)c1C	2.3%	1.0	i	i	16.7%	-1.9%
O=[N+]([O-])c1ccccc1-c1cc(-c2cc(Cl)ccc2O)n[nH]1	4.7%	-3.0	x	i	12.6µM*	0.3%
NC(=S)c1ccc[n+]([C@@H]2O[C@@H](COP(=O)([O-])OP(=O)(O)OC[C@H]3O[C@@H](n4cnc5c(N)ncnc54)[C@H](OP(=O)(O)O)[C@@H]3O)C(O)C2O)c1 (some centres not stated)	x	x	x	x	x	-10.9%
COc1ccc(C2C(C(=O)Nc3ccccc3)=C(C)Nc3nc(-c4ccc(Cl)cc4)nn32)cc1 (configuration not stated)	x	x	i	i	13.4%	x
O=C(CN1CCCC1)Nc1ccccc1Sc1ccc(Cl)cc1	-5.6%	-35.0*	i	i	-7.6%[9.22 µM]	5.2%
C=CCNC(=O)c1ccc(CSc2nc3ccccc3s2)cc1	-0.4%	-2.7	i	i	17.8µM*	-3.9%
Cc1ccccc1-c1nc2c3c(-c4ccccc4)c(-c4ccccc4)oc3ncn2n1	x	x	i	i	18.9%	x
C=CCN1C(C(=O)OC)CN(Cc2cn(CCC3OCCO3)nn2)CCS1(=O)=O (configuration not stated)	x	x	i	x	x	x
CCSc1nc2ccccc2c(=O)n1CCc1ccc(OC)c(OC)c1	1.5%	0.1	u	i	17.8µM*	u
Cc1ccc2cccc(SCC(=O)NCc3ccco3)c2n1	-3.4%	-5.2	i	i	-9.3%	-4.5%
CCOC(=O)c1ccc(-c2ccc(C=O)o2)cc1	0.6%	-4.4	i	i	11.2µM*	-35.6%
CC1(C(=O)NS(=O)(=O)c2ccc(Cl)cc2)CCN1C(=O)C1(c2ccccc2)CCCC1 (configuration not stated)	x	-0.9	i	i	14.1µM*	-9.9%
CCOC(=O)C1CCCN(C(=O)c2cc3c(Cl)nc4ccccc4c3s2)C1 (configuration not stated)	x	x	u	i	u	x
CN1CCN(C(=O)c2ccc3nc(-c4ccccc4)c(-c4ccccc4)nc3c2)CC1	-2.1%	-1.1	i	i	6.6%	1.3%
CCCCCCCCN1C(=O)[C@@H](CC(=O)N2CCCC2)C[C@@]2(C(=O)OC)C1=C[C@H](C(C)C)O[C@@H]2C1CC1	x	x	12.6µM*	x	x	x
O=C(O)c1ccc(SCc2ccccc2)nc1	x	-1.5	i	i	12.6µM*	7.1%
COc1cc(N=Nc2ccc(Br)cc2)cc(C=O)c1O	x	-2.3	i	i	12.6µM*	-38.5%
Nc1nc(N)c(-c2ccccc2)s1	x	x	x	x	x	-0.4%
CCOc1ccccc1C(=O)N1CCC(c2nc3ccccc3o2)CC1	x	x	i	i	29.2%	x
O=C(COC(=O)C1CCN(c2ccc(C(F)(F)F)cn2)CC1)NCc1ccccc1	-1.0%	2.1	i	i	22.4µM*	0.5%
O=S(=O)(c1ccc(F)cc1)N1CN(Cc2ccco2)c2nc3ccccc3nc21	-3.1%	-7.2	15.8µM*	i	2.3%	-13.0%
CCC(=O)N1N=C(c2ccc(C)o2)CC1c1ccc(OC)cc1 (configuration not stated)	-6.3%	-1.5	i	i	21.8%	4.0%
